# Laboratory results: PubChem BioAssay AID360 (National Center for Advancing Translational Sciences (NCATS), 2006)
# Among all 48,000 compounds or so, about 550 (1.1%) were called active. Not shown: some 4% with an inconclusive outcome. Rule as the data show it: active = potency below about 15 µM; inconclusive = mostly about 16 µM to 33 µM; inactive = weaker than that. Shown is part of a subset that was picked to be rich in actives.
# Molecular target: Lysosomal acid glucosylceramidase (Homo sapiens) (UniProt P04062)
# Sequence (P04062 whole entry, looked up): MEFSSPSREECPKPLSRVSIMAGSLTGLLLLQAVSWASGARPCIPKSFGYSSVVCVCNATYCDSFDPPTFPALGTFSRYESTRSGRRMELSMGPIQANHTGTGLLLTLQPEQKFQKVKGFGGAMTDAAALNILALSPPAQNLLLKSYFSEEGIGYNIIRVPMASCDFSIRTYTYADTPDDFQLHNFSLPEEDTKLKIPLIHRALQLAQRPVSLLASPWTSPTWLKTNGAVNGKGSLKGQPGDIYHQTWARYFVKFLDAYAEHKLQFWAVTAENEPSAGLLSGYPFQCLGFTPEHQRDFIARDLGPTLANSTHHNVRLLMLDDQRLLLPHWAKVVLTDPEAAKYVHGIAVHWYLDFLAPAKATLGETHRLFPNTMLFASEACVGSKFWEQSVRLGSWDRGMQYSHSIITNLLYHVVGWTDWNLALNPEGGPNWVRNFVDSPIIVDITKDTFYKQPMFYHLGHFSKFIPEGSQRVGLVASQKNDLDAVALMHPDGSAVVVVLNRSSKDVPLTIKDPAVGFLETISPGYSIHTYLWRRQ
# Test: Glucocerebrosidase;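 also: the screen sought inhibitors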
# Settings: purified enzyme, resorufin glucoside fluorescence (screen aimed at inhibitors), 20 min
# Procedure, shortened: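 Normal human glucocerebrosidase (0.2 nM final) was assayed with resorufin β-D-glucopyranoside (30 uM final) in 50mM citric acid/KH2PO4, 10mM sodium taurocholate, 0.01% tween-20, pH 5.9. Compounds were titrated; fluorescence (Ex 548, Em 600) read after 20 min at RT.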
# Potency is read from the fitted curve at half-maximal effect.
row,Structure (SMILES),Potency
1,COc1cccc(NC(=O)CN(C)S(=O)(=O)c2ccc(C)cc2)c1,> 76.9 µM (inactive)
2,O=C(O)C1CCCN1S(=O)(=O)c1ccc2c(c1)CCC2 (stereo not drawn),> 76.9 µM (inactive)
3,COc1ccc(C(CNC(=O)c2cccnc2SC)N2CCOCC2)cc1 (stereo not drawn),15 µM (active)
4,CC1(C)CC(=O)C2=C(C1)NCN(CCCN1CCOCC1)C2,> 76.9 µM (inactive)
5,CCC(=O)N(Cc1cc2cc(OC)ccc2[nH]c1=O)c1ccccc1C,> 76.9 µM (inactive)
6,Cc1ccc(F)cc1NC(=O)c1ccc2c(c1)OCO2,> 76.9 µM (inactive)
7,COc1ccc(N2CCN(C(=O)CSc3nnc4ncccn34)CC2)cc1,> 76.9 µM (inactive)
8,CCOC(=O)CSc1nnc(CNc2nc(-c3ccccc3)cs2)n1C,> 76.9 µM (inactive)
9,CC1CCN(C(=O)Cn2cc(C(=O)c3ccco3)c3ccccc32)CC1,12.7 µM (active)
10,Cn1c(=O)n(C)c(=O)n(CC(=O)N2CCCCC2)c1=O,> 76.9 µM (inactive)
11,Cc1ccc(C)n1-c1ccncc1,> 76.9 µM (inactive)
12,Cc1ccccc1OCC(=O)Nc1ccc(N2CCN(C(=O)C(C)C)CC2)c(Cl)c1,2.17 µM (active)
13,COc1cccc2cc(C(C)N(CCCN3CCOCC3)C(=O)Nc3ccc(Cl)cc3)oc12 (stereo not drawn),9.17 µM (active)
14,Cc1noc(C)c1COC(=O)Cn1c(C)nc2ccccc21,> 76.9 µM (inactive)
15,Cc1ccc(C(C(=O)NCc2ccco2)N(CC2CCCO2)C(=O)Cn2nnc3ccccc32)cc1 (stereo not drawn),> 76.9 µM (inactive)
16,c1ccc(CCc2nc(-c3ccncc3)no2)cc1,> 76.9 µM (inactive)
17,Cc1ccc(C(C(=O)NC2CCCC2)N(Cc2ccco2)C(=O)CCC(=O)Nc2ccccn2)cc1 (stereo not drawn),> 76.9 µM (inactive)
18,CN(Cc1ccccc1)Cc1ccccc1F,> 76.9 µM (inactive)
19,CSc1cccc(NC(=O)C2CCCN2S(=O)(=O)c2ccc3c(c2)CCC(=O)N3)c1 (stereo not drawn),10.1 µM (active)
20,O=C1NC(c2cc3c(cc2Cl)OCO3)Oc2ccccc21 (stereo not drawn),> 76.9 µM (inactive)
21,CN1CCC2(CC1)NC(=O)NC2=O,> 76.9 µM (inactive)
22,CC(=O)c1cccc(S(=O)(=O)N2CCC(n3nnc4cc(F)ccc43)CC2)c1,> 76.9 µM (inactive)
23,O=c1c2cc3c(=O)n(CC4CCCO4)c(=O)c3cc2c(=O)n1CC1CCCO1 (stereo not drawn),> 76.9 µM (inactive)
24,Cc1cc(C)nc(N2CCN(c3ncnc4c3oc3ccccc34)CC2)n1,> 76.9 µM (inactive)

row,Structure (SMILES),Potency
1,O=C(C1=C(O)C(=O)N(Cc2ccccc2)C1c1cccnc1)c1ccco1 (stereo not drawn),> 76.9 µM (inactive)
2,O=c1ccc2cc(S(=O)(=O)N3CCN(c4ccccc4)CC3)ccc2o1,> 76.9 µM (inactive)
3,CC(=O)N1CCC(C(=O)Nc2nc(-c3ccccc3)ns2)CC1,7.19 µM (active)
4,CCOc1ccc(NC(=O)N2CC=C(n3c(=O)[nH]c4ccccc43)CC2)cc1,> 76.9 µM (inactive)
5,O=C(NC1CCCCC1)c1ccc2c(=O)n(CC3CCCO3)c(=O)[nH]c2c1 (stereo not drawn),6.37 µM (active)
6,COc1ccc(Cl)cc1NC(=O)C1CC(=O)N(c2ccc(F)cc2)C1 (stereo not drawn),> 76.9 µM (inactive)
7,COC(=O)C(CC(=O)Nc1cc(C)ccc1C)Nc1ccccc1OC (stereo not drawn),> 76.9 µM (inactive)
8,COc1cccc(-c2nnc(N(C)C(=O)c3ccno3)s2)c1,> 76.9 µM (inactive)
9,Cc1cc(Cl)c(S(=O)(=O)NCCC(=O)O)cc1OCC(N)=O,> 76.9 µM (inactive)
10,COc1ccc(C2N=C(N)N=C(N)N2c2ccccc2)cc1OC (stereo not drawn),> 76.9 µM (inactive)
11,CCc1c(C)nc(N)n2c(SCC(=O)N3CCN(c4ccccc4)CC3)nnc12,> 76.9 µM (inactive)
12,CCCC(=O)Nc1ccc2c(c1)nc1n2CCSC1,> 76.9 µM (inactive)
13,CCOc1cc(C2C(C(=O)OC)=CN(C3CCCC3)C=C2C(=O)OC)cc(Br)c1O,6.06 µM (active)
14,CCCn1c(=O)c(-c2ccccc2)c(O)c2ccccc21,> 76.9 µM (inactive)
15,Cc1nc2nc(COc3ccccc3)[nH]n2c(=O)c1C,> 76.9 µM (inactive)
16,COC(=O)c1ccc(C2NC(=O)NC(C)=C2C(=O)N(C)C)cc1 (stereo not drawn),> 76.9 µM (inactive)
17,CC(C)CCNC(=O)CN(C(=O)Cn1nnc(-c2ccc(F)cc2)n1)C1CCCC1,> 76.9 µM (inactive)
18,COc1c(C)cccc1C(=O)Nc1cc(Cl)ccc1N1CCOCC1,> 76.9 µM (inactive)
19,COC(=O)c1cc(NC(=O)CN2CCC(C(N)=O)(N3CCCCC3)CC2)cc(C(=O)OC)c1,> 76.9 µM (inactive)
20,COc1ccc(N2CCN(CCNC(=O)CCN3C(=O)COc4ccccc43)CC2)cc1,> 76.9 µM (inactive)
21,Cc1cccc2cc(C#N)c(N3CCCC3)nc12,> 76.9 µM (inactive)
22,Cc1nc(NC(CC(C)C)C(=O)O)c2nc(C)oc2n1 (stereo not drawn),> 76.9 µM (inactive)
23,CC(C)N(C(=O)Cn1c(SCC(=O)N2CCN(c3ccccc3)CC2)nc2ccccc21)C(C)C,> 76.9 µM (inactive)
24,CCOc1ncccc1C(=O)OCc1cn2cc(Cl)ccc2n1,> 76.9 µM (inactive)

row,Structure (SMILES),Potency
1,O=C(OCc1nnc(-c2ccccc2)o1)c1ccc2c(c1)C(=O)N(CCc1ccccc1)C2=O,> 76.9 µM (inactive)
2,O=S(=O)(c1cccc(S(=O)(=O)N2CCC(n3nnc4ccccc43)CC2)c1)N1CCCCC1,10.5 µM (active)
3,CCC(c1nnnn1Cc1ccco1)N(CCc1ccccc1)Cc1cc2ccc(OC)cc2[nH]c1=O (stereo not drawn),14.2 µM (active)
4,CS(=O)(=O)N(CC(=O)N1CCN(c2cccc(Cl)c2)CC1)c1ccccc1,> 76.9 µM (inactive)
5,Cn1c(=O)[nH]c(=O)c2c1nc(N1CCCCCC1)n2CC(=O)c1ccccc1,> 76.9 µM (inactive)
6,O=C(CS(=O)(=O)Cc1ccccc1)NCC1CCCO1 (stereo not drawn),> 76.9 µM (inactive)
7,CCC(=O)Nc1cccc(NC(=O)CSc2nnc(-c3ccc(NS(C)(=O)=O)cc3)n2C)c1,> 76.9 µM (inactive)
8,O=C(CSc1nnc(-c2ccccc2)o1)N1CCOCC1,> 76.9 µM (inactive)
9,Fc1ccc(Cn2nnnc2C(c2cccs2)N2CCCCCC2)cc1 (stereo not drawn),> 76.9 µM (inactive)
10,CCOC(=O)CSc1nnc(-c2ccco2)n1C,> 76.9 µM (inactive)
11,O=C(CSc1nnc(-c2cnccn2)n1Cc1ccco1)c1ccc(Cl)c(Cl)c1,> 76.9 µM (inactive)
12,C=CCn1c(SCc2cc(C(=O)OC)c(C)o2)nnc1-c1ccncc1,> 76.9 µM (inactive)
13,O=C(Nc1ccon1)c1cccc(Cl)c1,> 76.9 µM (inactive)
14,CCOC(=O)c1sc(NC(=S)n2cc(C)cn2)c(C(=O)OCC)c1C,> 76.9 µM (inactive)
15,Cc1ccc(-c2noc(CN3CCN(Cc4ccccc4)CC3)n2)cc1,> 76.9 µM (inactive)
16,CCOC(=O)c1c(C)[nH]c(C)c1C(=O)CSc1nc(N)cc(N)n1,> 76.9 µM (inactive)
17,Cc1ccc(C)c(NS(=O)(=O)c2cc(Br)cnc2N)c1,15.2 µM (active)
18,COc1ccc(CCn2c(-c3ccco3)nc3nc4ccccc4nc32)cc1OC,> 76.9 µM (inactive)
19,O=C(NCc1cn2ccsc2n1)Nc1ccc(Cl)cc1,> 76.9 µM (inactive)
20,CCOc1cc(N2CCOCC2)c(OCC)cc1NC(=O)COc1cccc2cccnc12,> 76.9 µM (inactive)
21,CCC(c1nnnn1Cc1ccccc1)N(Cc1cc2cc(OC)ccc2[nH]c1=O)CC1CCCO1 (stereo not drawn),> 76.9 µM (inactive)
22,Cc1nc2c(-c3ccccc3)c(C)[nH]n2c(=O)c1Cl,5.44 µM (active)
23,CCOC(=O)CNC(=O)CSc1nnc(COc2ccc(Cl)cc2)n1CC,> 76.9 µM (inactive)
24,CCCCC(=O)Nc1ccc(C(=O)NCCCn2ccnc2)cc1,5.11 µM (active)

row,Structure (SMILES),Potency
1,CCOC(=O)CSc1nnc(NC(=O)c2cccc(S(=O)(=O)N3CCCC3)c2)s1,> 76.9 µM (inactive)
2,Cc1ccc(NC(=O)Cn2nc(C)c3ccccc3c2=O)c(C)c1,> 76.9 µM (inactive)
3,COC(=O)Cc1c(C)c2ccc(OCC(=O)NCc3ccc4c(c3)OCO4)cc2oc1=O,> 76.9 µM (inactive)
4,CCCn1c(SCC(=O)Nc2c(C)cccc2C)nnc1C(C)C,> 76.9 µM (inactive)
5,Cc1ccc(-c2noc(CCC(N)=O)n2)cc1,> 76.9 µM (inactive)
6,CCOc1ccccc1C1C(C(=O)OC)=CN(C)C=C1C(=O)OC,> 76.9 µM (inactive)
7,COCc1nnc(NC(=O)CS(=O)(=O)Cc2ccccc2)s1,> 76.9 µM (inactive)
8,Cc1cc(C)c2nc(N3CCCC3)c(C#N)cc2c1,> 76.9 µM (inactive)
9,Cc1cc(=O)cc(C)[nH]1,> 76.9 µM (inactive)
10,COc1ccc(-c2ccc(-c3noc(-c4ccncc4)n3)c(OC)n2)cc1,> 76.9 µM (inactive)
11,O=C(Cn1c(=O)sc2ccccc21)Nc1ccc2c(c1)OCCO2,> 76.9 µM (inactive)
12,Cc1ccc(S(=O)(=O)NCc2csc(C)n2)c(C)c1,> 76.9 µM (inactive)
13,CCc1ccccc1N(CC(=O)N1CCN(c2ccccc2F)CC1)S(C)(=O)=O,> 76.9 µM (inactive)
14,CCOc1ccc(CNC(=O)C2CCC(=O)N2C2CCCC2)cc1OC (stereo not drawn),> 76.9 µM (inactive)
15,CC1(C)Oc2ccc(C(=O)N3CCOCC3)cc2N(CC(=O)Nc2ccccc2)C1=O,> 76.9 µM (inactive)
16,CCOc1ccc(NC(=O)Nc2ccc(N(C)C(C)=O)cc2)cc1,> 76.9 µM (inactive)
17,Cc1cccc(NC(=O)COc2ccccc2C)n1,> 76.9 µM (inactive)
18,CCC(=O)Nc1ccc(C(=O)CSc2nnc(CNc3ccc(Cl)cc3)o2)cc1OC,> 76.9 µM (inactive)
19,CCOC(=O)Cc1c(C)nc2c(C#N)c(C)nn2c1C,> 76.9 µM (inactive)
20,O=C(OCC(O)C(O)COC(=O)c1ccccc1)c1ccccc1 (stereo not drawn),> 76.9 µM (inactive)
21,CCOC(=O)N1CCN(C(=O)C2CCN(S(C)(=O)=O)CC2)CC1,> 76.9 µM (inactive)
